Consider eight compounds from PubChem BioAssay (Tox21).

Where “and” joins values, the source holds several entries; their conditions need not be identical. Identical values can stand only once. Unmarked numbers belong to inactive results. Results filed as inconclusive are left out. Calls of active or inactive are those of the source. Unless noted, calls follow the shape of the dose curve; as a rule, active = well fitted curve in the direction sought with a large enough effect in the repeat runs; inconclusive = weak or mixed curves; inactive = no such curve, though single readings can be large; an effect the other way counts as inactive or inconclusive.

A short description of experiment [1]: qHTS assay to identify small molecule antagonists of the estrogen receptor alpha (ER-alpha) signaling pathway using the BG1 cell line in the presence of 0.1 nM 17-beta-estradiol - cell viability counter screen (AID 1259241). Also: nearly all actives have a fitted effect of over 40% in size. Summed up: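 The cell line endogenously expresses full-length ER-alpha and carries four EREs driving luciferase. Cells are cultured 5 days hormone-free, treated 22 hr with compounds and 0.1 nM estradiol, then viability is read by fluorescence.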
A general note: qHTS replaces the single test concentration by a dilution series.

The nature of experiment [2]: qHTS assay to identify small molecule antagonists of the androgen receptor (AR) signaling pathway using the MDA cell line in the presence of 0.5 nM R1881 - cell viability counter screen (AID 1259242). Also: nearly all actives have a fitted effect of over 45% in size. Also: potency is read from the fitted curve at half-maximal effect. In a few lines:
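Human breast carcinoma MDA-kb2 cells, cultured without CO2, receive compounds alongside 0.5 nM (final) R1881 agonist. After 16 hr at 37C, viability is taken as live-cell protease signal.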

For experiment [3], the target named is Androgen receptor (Homo sapiens) (UniProt P10275). The experiment is described as follows: qHTS assay to identify small molecule antagonists of the androgen receptor (AR) signaling pathway using the MDA cell line in the presence of 0.5 nM R1881 (AID 1259243). Also: nearly all actives have a fitted effect of over 50% in size. Also: potency is read from the fitted curve at half-maximal effect. In a few lines: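 Cells: MDA-kb2 (MMTV-luc). Stimulus: 0.5 nM R1881. Time: 16 hr, 37C, no CO2. Detection: ONE-Glo luminescence after 30 min at RT.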
Sequence of Androgen receptor (Homo sapiens) (P10275 whole entry, looked up): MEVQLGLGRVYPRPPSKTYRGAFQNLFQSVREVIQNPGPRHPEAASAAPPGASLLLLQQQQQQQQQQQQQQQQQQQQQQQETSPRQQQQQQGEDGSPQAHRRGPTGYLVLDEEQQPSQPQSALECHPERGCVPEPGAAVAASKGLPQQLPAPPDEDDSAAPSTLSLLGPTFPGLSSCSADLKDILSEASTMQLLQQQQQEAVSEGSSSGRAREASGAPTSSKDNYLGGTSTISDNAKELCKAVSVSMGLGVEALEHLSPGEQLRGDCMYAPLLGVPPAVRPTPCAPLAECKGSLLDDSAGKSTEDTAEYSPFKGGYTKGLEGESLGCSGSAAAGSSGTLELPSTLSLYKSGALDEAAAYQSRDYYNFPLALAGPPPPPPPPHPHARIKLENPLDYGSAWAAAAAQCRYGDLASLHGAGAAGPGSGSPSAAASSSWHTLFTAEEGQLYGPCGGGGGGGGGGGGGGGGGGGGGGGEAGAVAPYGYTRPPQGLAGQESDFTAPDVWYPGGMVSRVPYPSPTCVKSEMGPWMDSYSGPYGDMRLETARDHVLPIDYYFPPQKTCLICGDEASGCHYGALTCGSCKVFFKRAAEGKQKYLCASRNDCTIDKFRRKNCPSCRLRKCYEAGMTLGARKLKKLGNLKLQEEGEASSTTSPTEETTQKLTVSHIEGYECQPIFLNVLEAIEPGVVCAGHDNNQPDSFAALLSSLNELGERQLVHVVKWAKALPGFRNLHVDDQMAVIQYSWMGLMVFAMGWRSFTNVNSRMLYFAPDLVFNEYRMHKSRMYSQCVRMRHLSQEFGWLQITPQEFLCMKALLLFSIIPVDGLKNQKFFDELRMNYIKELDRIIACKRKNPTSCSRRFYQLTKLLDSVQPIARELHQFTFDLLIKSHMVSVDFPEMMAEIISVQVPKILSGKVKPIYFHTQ

Experiment [4] can be described thus: qHTS assay to identify small molecule HDAC inhibitors (AID 1259364). Also: potency is read from the fitted curve at half-maximal effect.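 Also: wild-type HCT-116 cells with endogenous class I/II HDAC activity; nearly all actives have a fitted effect of over 45% in size.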 Summed up: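 After a 2 hr compound incubation (37C, 5% CO2), HCT-116 cells seeded at 1,500/well the day before received HDAC-Glo reagent; signal read as luminescence after 30 min at room temperature.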
Experiment [5] in a line: qHTS assay to identify small molecule HDAC inhibitors - cell viability counter screen (AID 1259365). Also: series mostly up to about 92 µM; nearly all actives have a fitted effect of over 50% in size. Summed up: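 Viability readout: CellTiter-Glo luminescence. Wild-type HCT-116 cells, 2hr compound treatment following overnight attachment at 37 C.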
A short description of experiment [6]: qHTS assay to identify small molecule agonists of the sonic hedgehog signaling (Shh) pathway - cell viability counter screen (AID 1259366). Also: nearly all actives have a fitted effect of over 50% in size. Also: potency is read from the fitted curve at half-maximal effect. In a few lines:
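Viability measured fluorometrically (CellTiter-Fluor, 1hr, 37C) in 3T3 Gli1-Luc reporter cells after 23hr compound exposure within a 24hr incubation at 37C/5% CO2.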

Experiment [7] is described as follows: qHTS assay to identify small molecule antagonists of the sonic hedgehog signaling (Shh) pathway - cell viability counter screen (AID 1259367). Also: nearly all actives have a fitted effect of over 55% in size. Also: potency is read from the fitted curve at half-maximal effect. Summed up: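 Tox21 library chemicals were tested on a Gli1-Luc NIH/3T3 clone (2,000 cells/well) stimulated by conditioned medium; viability was quantified as fluorescence from CellTiter-Fluor reagent added at 23 hr.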

A short description of experiment [8]: qHTS assay to identify small molecule agonists of the sonic hedgehog signaling (Shh) pathway (AID 1259368; calls by dose curve;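 also: NIH/3T3-derived 3T3Gli1-Luc cells carrying a stable Gli1-driven firefly luciferase reporter; series mostly up to about 92 µM; nearly all actives have a fitted effect of over 15% in size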). In a few lines:
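Stable NIH/3T3 Gli1-Luc reporter clone; 24 hr cpd exposure after a 4 hr settling period; luminescence endpoint.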

Experiment [9] can be described thus: qHTS assay to identify small molecule antagonists of the sonic hedgehog signaling (Shh) pathway (AID 1259369; calls by dose curve; also: nearly all actives have a fitted effect of over 45% in size). Summed up:
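Gli1 transcriptional reporter (firefly Luc) in NIH/3T3 background, conditioned-medium activated. 24hr exposure, luminescence endpoint.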

In experiment [10] the target is Estrogen receptor beta (Homo sapiens) (UniProt Q92731). Kind of experiment: qHTS assay to identify small molecule agonists of the estrogen receptor beta (ER-beta) signaling pathway (AID 1259377; active = well fitted activation curve with a large enough effect in the signal ratio in the repeat runs, not every such curve was filed as active; the % refers to the signal ratio). Summed up:
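A UAS-controlled beta-lactamase reporter in ER-beta-UAS-bla HEK293T cells reports receptor activation. Compounds act for 16 hr at 37C in 2% charcoal-stripped serum, and a FRET substrate is read by fluorescence after 2 hours.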

For experiment [11] the target is unchanged. The experiment is described as follows: qHTS assay to identify small molecule antagonists of the estrogen receptor beta (ER-beta) signaling pathway (AID 1259378; active = well fitted inhibition curve with a large enough effect in the signal ratio in the repeat runs, not every such curve was filed as active; the % refers to the signal ratio). Summed up: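 ER-beta-UAS-bla HEK293T cells in 2% charcoal-stripped FBS medium treated with compound plus 1nM final 17-beta-estradiol for 16 hr at 37C. Beta-lactamase reporter read by FRET substrate fluorescence after 2 hours at room temperature.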

Experiment [12] in a line: qHTS assay to identify small molecule agonists of the androgen receptor (AR) signaling pathway in the presence of an antagonist - cell viability counter screen (AID 1259379). Also: nearly all actives have a fitted effect of over 25% in size. Also: potency is read from the fitted curve at half-maximal effect. In a few lines:
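Counter screen for cell viability run in parallel with the AR agonist-mode luciferase assay. MDA-kb2 cells were co-treated with nilutamide (3.0uM final) and compounds, then incubated 16 hr at 37C, and CellTiter-Fluor fluorescence was measured.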

A short description of experiment [13]: qHTS assay to identify small molecule agonists of the estrogen receptor beta (ER-beta) signaling pathway - cell viability counter screen (AID 1259380). Also: nearly all actives have a fitted effect of over 30% in size. Also: potency is read from the fitted curve at half-maximal effect. In a few lines:
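In this qHTS counter screen, HEK293T cells carrying an ER-beta/UAS beta-lactamase reporter, grown in 2% charcoal-stripped FBS, received compound for 16 hr; ATP-based CellTiter-Glo luminescence was then read after 30 min at room temperature.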

For experiment [14], the target named is Androgen receptor (Homo sapiens) (UniProt P10275). Kind of experiment: qHTS assay to identify small molecule agonists of the androgen receptor (AR) signaling pathway in the presence of an antagonist (AID 1259381; calls by dose curve; also: nearly all actives have a fitted effect of over 15% in size; also: potency is read from the fitted curve at half-maximal effect). In a few lines: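 AR antagonist background: nilutamide 3.0uM final. Cell line: MDA-kb2, MMTV-driven luciferase, responsive to both AR and GR. Exposure 16hr, 37C, no CO2; ONE-Glo luminescence.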

Experiment [15] is described as follows: qHTS assay to identify small molecule antagonists of the estrogen receptor beta (ER-beta) signaling pathway - cell viability counter screen (AID 1259382). Also: nearly all actives have a fitted effect of over 55% in size. Also: potency is read from the fitted curve at half-maximal effect. Summed up:
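HEK293T ER-beta-UAS-bla, 2% charcoal-stripped FBS; compounds + 1nM E2 16 hr 37C; CellTiter-Glo luminescence, 30 min RT.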

Experiment [16] can be described thus: qHTS assay to identify small molecule agonists or antagonists of the thyroid stimulating hormone receptor (TSHR) signaling pathway - wild type cell line counter screen (AID 1259384; calls by dose curve). In a few lines:
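Wild-type Hek293 cells, 800/well, 18 h at 37C, then compound with Ro20-1724 for 30 min RT. cAMP by HTRF (cAMP-d2/anti-cAMP cryptate), 1 h RT, fluorescence read. 15 concentrations, triplicates.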

Experiment [17] concerns the target Thyrotropin receptor (Homo sapiens) (UniProt P16473). The experiment is described as follows: qHTS assay to identify small molecule antagonists of the thyroid stimulating hormone receptor (TSHR) signaling pathway (AID 1259385; calls by dose curve; also: nearly all actives have a fitted effect of over 20% in size; also: potency is read from the fitted curve at half-maximal effect). In a few lines: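 TSHR-HEK293 cells (800/well) plated 18 h, then compounds with Ro20-1724 and TSH at 1.5 ng/mL final, 30 min at room temperature. cAMP quantified by HTRF (cAMP-d2/anti-cAMP-cryptate, 1 h); 15 concentrations in triplicate.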

The target in experiment [18] is Estrogen receptor (Homo sapiens) (UniProt P03372). The experiment is described as follows: qHTS assay to identify small molecule antagonists of the estrogen receptor alpha (ER-alpha) signaling pathway using the BG1 cell line in the presence of 0.1 nM 17-beta-estradiol (AID 1259244). Also: nearly all actives have a fitted effect of over 50% in size. Summed up: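 Seeding of stripped-serum-adapted VM7Luc4E2 cells, 24 h attachment, compound transfer, then 0.1 nM final 17beta-estradiol; after 22 h incubation, ONE-Glo reagent and luminescence reading.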
Sequence of Estrogen receptor (Homo sapiens) (P03372 whole entry, looked up): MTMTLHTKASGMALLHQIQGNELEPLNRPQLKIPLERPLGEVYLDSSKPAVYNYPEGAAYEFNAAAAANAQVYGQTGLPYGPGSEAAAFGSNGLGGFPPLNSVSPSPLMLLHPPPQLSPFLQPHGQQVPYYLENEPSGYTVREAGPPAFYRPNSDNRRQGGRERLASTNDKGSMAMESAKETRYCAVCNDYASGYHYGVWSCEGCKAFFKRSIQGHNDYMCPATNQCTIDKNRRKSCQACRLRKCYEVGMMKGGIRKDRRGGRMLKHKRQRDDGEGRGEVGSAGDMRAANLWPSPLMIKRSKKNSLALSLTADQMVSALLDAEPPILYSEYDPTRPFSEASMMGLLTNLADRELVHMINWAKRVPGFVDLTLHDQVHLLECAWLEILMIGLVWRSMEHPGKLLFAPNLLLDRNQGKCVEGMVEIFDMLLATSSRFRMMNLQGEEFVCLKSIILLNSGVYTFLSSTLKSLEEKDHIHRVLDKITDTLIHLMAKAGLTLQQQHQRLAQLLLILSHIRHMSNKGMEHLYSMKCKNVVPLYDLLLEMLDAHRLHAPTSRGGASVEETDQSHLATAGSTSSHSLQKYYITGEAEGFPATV

For experiment [19] the target is unchanged. The experiment is described as follows: qHTS assay to identify small molecule agonists of the estrogen receptor alpha (ER-alpha) signaling pathway in the presence of an antagonist (AID 1259383; calls by dose curve; also: top concentration of the series differs between compounds; nearly all actives have a fitted effect of over 15% in size). Summed up: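 ER-alpha agonism measured under antagonist challenge: 10.0nM ICI-182,780 (final) plus compound, 15 concentrations, 22hr, VM7Luc4E2 ERE-luciferase cells. Read by luminescence.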

Experiment [20] is described as follows: qHTS assay to identify small molecule phospholipidosis (PLD) inducers (AID 1259344; active = well fitted curve in the direction sought with a large enough effect; an effect the other way counts as inactive or inconclusive). Summed up: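 Image-based: LipidTOX Red pit count/intensity per well and per cell; HepG2, 24 h compound at 37 C, PFA fixation, Hoechst counterstain.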

Sequence of Thyrotropin receptor (Homo sapiens) (P16473 whole entry, looked up): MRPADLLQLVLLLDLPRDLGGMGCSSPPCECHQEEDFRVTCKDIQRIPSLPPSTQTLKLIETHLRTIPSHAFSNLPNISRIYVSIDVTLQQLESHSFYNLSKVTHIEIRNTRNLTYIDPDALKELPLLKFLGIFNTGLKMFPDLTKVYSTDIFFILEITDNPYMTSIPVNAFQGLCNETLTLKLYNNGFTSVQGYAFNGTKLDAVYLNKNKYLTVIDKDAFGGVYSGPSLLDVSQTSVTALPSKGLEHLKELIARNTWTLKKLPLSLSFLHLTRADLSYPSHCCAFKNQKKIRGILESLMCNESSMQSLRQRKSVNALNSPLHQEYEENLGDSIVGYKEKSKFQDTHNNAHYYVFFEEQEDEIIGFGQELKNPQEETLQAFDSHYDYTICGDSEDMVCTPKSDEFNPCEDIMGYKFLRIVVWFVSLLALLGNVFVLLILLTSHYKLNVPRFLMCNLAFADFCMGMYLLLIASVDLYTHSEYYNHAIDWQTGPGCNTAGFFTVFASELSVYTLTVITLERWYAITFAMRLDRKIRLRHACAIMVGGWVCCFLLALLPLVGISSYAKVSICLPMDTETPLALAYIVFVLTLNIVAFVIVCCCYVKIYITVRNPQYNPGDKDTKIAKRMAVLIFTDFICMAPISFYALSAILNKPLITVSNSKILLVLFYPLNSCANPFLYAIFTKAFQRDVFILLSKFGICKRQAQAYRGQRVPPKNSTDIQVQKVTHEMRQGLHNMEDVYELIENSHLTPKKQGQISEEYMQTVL
Sequence of Estrogen receptor beta (Homo sapiens) (Q92731 whole entry, looked up): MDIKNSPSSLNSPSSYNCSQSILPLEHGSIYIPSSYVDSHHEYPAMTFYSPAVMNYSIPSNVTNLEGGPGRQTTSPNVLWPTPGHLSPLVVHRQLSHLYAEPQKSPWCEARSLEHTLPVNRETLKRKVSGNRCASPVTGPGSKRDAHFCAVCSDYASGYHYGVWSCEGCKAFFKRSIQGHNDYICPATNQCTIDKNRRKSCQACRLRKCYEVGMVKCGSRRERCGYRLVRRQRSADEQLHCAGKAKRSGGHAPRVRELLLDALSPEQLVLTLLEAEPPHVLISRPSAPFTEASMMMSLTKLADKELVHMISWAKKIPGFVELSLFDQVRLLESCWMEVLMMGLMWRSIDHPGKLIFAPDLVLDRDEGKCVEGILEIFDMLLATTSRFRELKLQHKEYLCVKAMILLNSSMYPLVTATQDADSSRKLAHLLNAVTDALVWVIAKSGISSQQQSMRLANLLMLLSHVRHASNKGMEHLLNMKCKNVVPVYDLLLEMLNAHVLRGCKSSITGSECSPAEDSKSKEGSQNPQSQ

`Cc1cccc(OP(=O)(Oc2cccc(C)c2)Oc2cccc(C)c2)c1`: the Potency entry in [1], in experiment [2], in experiment [3], in [4], in [5] and in experiment [6] was “inactive” in each case. Besides, the Potency entry in [7], in experiment [8], in [9], in experiment [10], in experiment [11] and in experiment [12] was “inactive” throughout. In addition, the Potency entry in experiment [13], in experiment [14], in [15] and in [17] was “inactive” each time. In addition, in experiment [16], the outcome was inactive.

As for `CCOC(=O)CC(=O)CCl`, the Potency result in experiment [1], in [2], in [18], in experiment [4], in [5] and in [6] was “inactive” throughout. Further, the Potency entry in experiment [7], in experiment [8], in [9], in experiment [13], in [14] and in experiment [15] was “inactive” each time. Besides, the Potency result in [19] is “inactive”. Besides, the figures for the Potency in experiment [3] and in experiment [12] were 30.6 µM (active) and 61.1 µM (active), respectively.

On to `C[C@@H]1O[C@@H](O[C@H]2C[C@@H](O)[C@]3(CO)[C@H]4[C@H](O)C[C@]5(C)[C@@H](C6=CC(=O)OC6)CC[C@]5(O)[C@@H]4CC[C@]3(O)C2)[C@H](O)[C@H](O)[C@H]1O`, for which the Potency entry in [1], in experiment [2], in [3], in experiment [18], in experiment [20] and in experiment [4] was “inactive” in each case. The Potency result in experiment [5], in experiment [6], in [7], in experiment [8], in experiment [9] and in experiment [12] was “inactive” throughout. Also, the Potency entry in experiment [19] is “inactive”. For the same compound, the Potency in experiment [13] was 81.9 nM (active) and 94.4 nM (active); in experiment [14], 366 nM (active) and 168 nM (active); in [15], 46.1 nM (active) and 75 nM (active).

In the case of `[CH3][Hg][Cl]`, the Potency entry in experiment [1], in [18], in experiment [8], in experiment [14], in experiment [15] and in experiment [19] was “inactive” throughout. Also, the Potency is 21.6 µM (active) in [2]; 19.3 µM (active) in [3]; 27.2 µM (active) in [4]; 4.84 µM (active) in experiment [6]; 68.4 µM (active) in experiment [7]; 21.6 µM (active) in experiment [12]. For the same compound, the Potency in experiment [13] was 60.9 µM (active); in experiment [17], 17.2 µM (active). Further, in [16], the result was inactive.

Turning to `O=C(NC(=O)c1c(F)cccc1F)Nc1cc(Cl)c(OC(F)(F)C(F)F)c(Cl)c1`, the Potency result in experiment [1], in [2], in [3], in experiment [18], in experiment [4] and in [5] was “inactive” each time. For the same compound, the Potency result in experiment [6], in experiment [7], in [8], in experiment [9], in [11] and in experiment [12] was “inactive” each time. Also, the Potency entry in experiment [14], in experiment [15], in experiment [19] and in [17] was “inactive” each time. Also, in [16], the result was inactive.

As for `CCCCOCN(C(=O)CCl)c1c(CC)cccc1CC`, the Potency result in [1], in experiment [2], in experiment [18], in experiment [4], in experiment [5] and in [8] was “inactive” in each case. Moreover, the Potency result in experiment [12], in experiment [14], in [15] and in [19] was “inactive” in each case. In addition, the values for the Potency in experiment [3], in [7] and in experiment [17] were 30.6 µM (active), 61.1 µM (active) and 61.1 µM (active), respectively. Besides, the outcome in [16] was inactive.

As for `C=COCCCl`, the Potency result in experiment [1], in [2], in [3], in experiment [18], in [4] and in [6] was “inactive” in each case. The Potency entry in [7], in experiment [8], in experiment [10], in experiment [11], in experiment [12] and in experiment [13] was “inactive” in each case. The Potency result in experiment [14], in experiment [15] and in experiment [19] was “inactive” throughout. Besides, the call in experiment [16] was inactive.

Consider `N#Cc1ccccc1N`, for which the Potency result in [1], in experiment [2], in experiment [3], in experiment [18], in experiment [4] and in experiment [6] was “inactive” each time. Besides, the Potency entry in experiment [7], in experiment [8], in experiment [9], in experiment [10], in experiment [11] and in [12] was “inactive” throughout. The Potency result in experiment [13], in experiment [14], in experiment [15], in [19] and in experiment [17] was “inactive” throughout. Besides, the outcome in experiment [16] was inactive.
